Inconclusive results are not listed. Entries that show only a call come without a potency. Activity calls are given as the source filed them. The call rests on the fitted dose curve; in most records, active means well fitted cell-killing curve with a large enough effect in the repeat runs; inconclusive means weak or mixed curves, or effect the other way; inactive means flat fitted curve, though single readings scatter.
assay: qHTS assay to identify small molecule that activate the aryl hydrocarbon receptor (AhR) signaling pathway - cell viability counter screen (AID 743086); conditions: HepG2-AhR-luc viability, CellTiter-Fluor, 24 h; series mostly up to 70.3 µM;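 further: HepG2 liver cells carrying the AhR DRE luciferase reporter; nearly all actives have a fitted effect of over 45% in size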
From the text: U.S. Tox21 Program National Center for Advancing Translational Sciences [NCATS] NIH Chemical Genomics Center [NCGC] U.S. Environmental Protection Agency [EPA] National Institutes of Environmental Health Sciences [NIEHS] National Toxicology Program [NTP] U.S. Food and Drug Administration [FDA] Tox21 Assay overview: The Aryl hydrocarbon Receptor (AhR), a member of the family of basic helix-loop-helix transcription factors, is crucial to adaptive responses to environmental changes. AhR mediates cellular responses to environmental pollutants such as aromatic hydrocarbons through induction of phase I and II enzymes but also interacts with other nuclear receptor signaling pathways A cell based HepG2-AhR-luc assay (HG2L7.5c1 cell line, developed by Dr. Michael S. Denison, University of California at Davis) was used to assess the activation of AhR. HepG2 (human hepatocellular carcinoma) cells were stably transfected with an Ah receptor-responsive firefly luciferase reporter gene plasmid containing 20 dioxin responsive elements and luciferase reporter gene. Increased luciferase activity can be used to identify the compounds that induce AhR activation. The cytotoxicity of the compounds screened against the HepG2-AhR-luc cell line was tested in parallel by measuring the cell viability using CellTiter-Fluor assay in the same wells.
Tox21 Assay Protocol Summary: 4000 cells in 5 uL/well were dispensed into white wall/solid bottom 1536-well plates using a Multidrop Combi (Thermo Fisher Scientific Inc., Waltham, MA) dispenser. After the assay plates were incubated at 37C for 5 h, 23 nL of compound or DMSO vehicle was transferred to the assay plates by a pintool station (Kalypsys, San Diego, CA). The plates were incubated at 37C for 24 hr. For cell viability measurement, 1 ul/well of CellTiter-Fluor reagent (Promega, Madison, WI) was added into the assay plates using a Flying Reagent Dispenser (FRD) (Aurora Discovery, CA),and then the assay plates were incubated at 37C for 30 min. The fluorescence intensity in the plates was measured using a ViewLux plate reader (PerkinElmer, Shelton, CT), followed by the addition of 4 uL of ONE-Glo Luciferase Assay reagent (Promega) using an FRD (Aurora Discovery). After the assay plates were incubated at room temperature for 30 min, luminescence intensity was measured using a ViewLux plate reader (Perkin Elmer).

SMILES | Potency
NC(=O)N1c2ccccc2CC(=O)c2ccccc21 | inactive
NCCCC[C@H](N[C@@H](CCc1ccccc1)C(=O)O)C(=O)N1CCC[C@H]1C(=O)O | inactive
CC(C)c1ccc2ncccc2c1 | inactive
CCCCS(=O)(=O)N[C@@H](Cc1ccc(OCCCCC2CCNCC2)cc1)C(=O)O | inactive
CCOC(=O)COc1cc(-n2ncc(C(F)(F)F)c(C)c2=O)c(F)cc1Cl | inactive
O=Cc1cccc(Br)c1 | inactive
CC12CCC(C(=O)C1=O)C2(C)C (stereo not given) | inactive
CC(N)C12CC3CC(CC(C3)C1)C2 (stereo not given) | inactive
CN(C)CCCN(C)CCCN(C)C | inactive
CCOC(=O)C1=NOC(c2ccccc2)(c2ccccc2)C1 | inactive
COc1ccnc(CS(=O)c2nc3cc(OC(F)F)ccc3[nH]2)c1OC (stereo not given) | inactive
O=C(O)CNC(=O)c1ccccc1 | inactive
CC(C)(C)C(=O)Oc1ccc(S(=O)(=O)Nc2ccccc2C(=O)NCC(=O)O)cc1 | inactive
CCOC(=O)CCC(=O)OCC | inactive
CCN[C@@H]1C[C@H](N)[C@@H](OC2OC(CN)=CCC2N)[C@H](O)[C@H]1O[C@H]1OC[C@](C)(O)[C@H](NC)[C@H]1O (stereo not given in full) | inactive
O=S(=O)(O)c1cccc2c(S(=O)(=O)O)cccc12 | inactive
CCCCN1C=CN(C)C1 | inactive
CC[N+](C)(CC)CCOC(=O)C1c2ccccc2Oc2ccccc21 | inactive
COc1c(N2CCNC(C)C2)c(F)cc2c(=O)c(C(=O)O)cn(C3CC3)c12 (stereo not given) | inactive
C[C@@H]1CCC[C@H](C)N1 | inactive

SMILES | Potency
COc1cc2c(cc1OC)-c1cc3ccc(OC)c(OC)c3c[n+]1CC2 | inactive
C=CC(C)(CCC=C(C)C)OC(=O)CC (stereo not given) | inactive
CCO[Si](OCC)(OCC)c1ccccc1 | inactive
C=C[Si](OC(C)=O)(OC(C)=O)OC(C)=O | inactive
NC(CCC(=O)O)C(=O)O (stereo not given) | inactive
COC(=O)Nc1ccc(Cl)c(Cl)c1 | inactive
C=CCOCC(O)CO (stereo not given) | inactive
C[C@H]1[C@H](NC(=O)/C(=N/OC(C)(C)C(=O)O)c2csc(N)n2)C(=O)N1S(=O)(=O)O (stereo in doubt) | inactive
COc1ccc2cc1Oc1cc3c(cc1OC)CC[N+](C)(C)[C@H]3Cc1ccc(cc1)Oc1c(OC)c(OC)cc3c1[C@@H](C2)[N+](C)(C)CC3 | inactive
CCOc1ccccc1OCC | inactive
N[C@@H](CCC(=O)O)C(=O)O | inactive
CO[C@@]1(NC(=O)C(C(=O)O)c2ccc(O)cc2)C(=O)N2C(C(=O)O)=C(CSc3nnnn3C)CO[C@@H]21 (stereo not given in full) | inactive
CO/N=C(\C(=O)N[C@@H]1C(=O)N2C(C(=O)O)=C(CSc3nc(=O)c(O)nn3C)CS[C@H]12)c1csc(N)n1 | inactive
CC1(C)OC[C@@H](COC(=O)CCc2ccc(OC[C@@H](O)CNCCNC(=O)N3CCOCC3)cc2)O1 | inactive
CC1=CC(=O)[C@H]2C[C@@H]1C2(C)C | inactive
O=S(=O)(O)c1cccc(S(=O)(=O)O)c1 | inactive
CC(CO)(CO)[N+](=O)[O-] | inactive
NS(=O)(=O)Cc1noc2ccccc12 | inactive
CO[C@@]1(NC(=O)CSC[C@@H](N)C(=O)O)C(=O)N2C(C(=O)O)=C(CSc3nnnn3C)CS[C@@H]21 | inactive
O=[N+]([O-])c1ccc(/C=N\O)o1 | inactive

— PubChem BioAssay (Tox21)
